{"source": "patent US20150152398", "about": "“Endoribonuclease and Methods of Use Thereof” (The Regents of the University of California, published 2015)"}
{"biological_target": "T1, TtCas6A R129A (Thermus thermophilus HB8, R129A)", "T1 chain": "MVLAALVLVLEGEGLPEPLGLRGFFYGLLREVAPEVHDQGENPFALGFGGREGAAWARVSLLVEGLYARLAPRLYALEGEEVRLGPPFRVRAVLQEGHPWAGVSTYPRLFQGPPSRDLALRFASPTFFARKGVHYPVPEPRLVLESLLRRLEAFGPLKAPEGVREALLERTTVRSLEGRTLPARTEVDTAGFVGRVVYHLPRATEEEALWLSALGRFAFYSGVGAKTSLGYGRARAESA", "test": "EMSA; Kd in FIG. 24D only", "details": "chain copies: 2 inferred; label: 5'-32P (EMSA); hairpin; ssRNA", "excerpt": "FIG. 22 illustrates that TtCas6A and TtCas6B both cleave repeats R1 and R3 and retain their cleaved products. (A) Sequences and predicted secondary structures of T. thermophilus CRISPR repeats. Sites of cleavage are indicated with blue arrows. TtCas6e (TTHB192) cleaves repeat R2, while TtCas6A (TTHA0078) and TtCas6B (TTHB231) both cleave repeats R1 and R3. (B) Cleavage product binding affinities of TtCas6A and TtCas6B enzymes. Maltose binding protein (MBP)-fused TtCas6A or TtCas6B were bound to in 5′-radiolabelled, vitro transcribed R1 and R3 RNAs. Bound and unbound fractions were resolved by electrophoresis on a native polyacrylamide gel and visualized by phosphorimaging. The data for these and all subsequent binding assays were fit with standard binding isotherms (solid line). Error bars on each data point denote standard error of the mean (SEM) from three independent experiments. (C) Experiments to confirm single turnover. RNA cleavage assays were carried out at indicated protein:RNA ratios. RNA cleavage was monitored using denaturing polyacrylamide gel electrophoresis. The data from these and all subsequent endoribonuclease activity assays were fit with single exponential curves to yield first-order rate constants. (Top to bottom: FIG. 22A, SEQ ID NOs: 1, 2, 55).\nTo test the importance of the stem sequence for substrate RNA recognition by TtCas6A, a series of EMSAs was performed using R1 repeat-derived RNAs that carried single base pair substitutions (C-G→A-U). All mutant RNAs contained the complete 5′ segment and additional two nucleotides downstream of the cleavage site. Compared to the wild-type RNA, substitution of any of the four C-G base pairs in the stem led to about five-fold decrease in affinity (FIG. 24C). This is consistent with the observation that the lower three C-G base pairs are specifically read out by Arg129. The binding defect observed upon mutation of the closing (uppermost) base pair could be due to loss of stability of the stem-loop structure, which is determined by the closing base-pair (Serra et al, 1993). To further investigate the protein determinants of RNA binding, we tested the TtCas6A mutants H37A and R129A and performed binding assays using substrates R1 and R3 (FIG. 24D)."}
{"sequence": "GUUGCAAGGGAUUGAGCCCCGUAAGGGGAUUGCGAC", "binding signal": "~260 fold lower affinity than WT"}
{"sequence": "GUUGCAAACCUCGUUAGCCUCGUAGAGGAUUGAAAC", "binding signal": "~290 fold lower affinity than WT"}
